Records with an inconclusive call do not appear. Unmarked numbers belong to inactive results. Activity calls are given as the source filed them. Calls come from the whole dose curve; as a rule, active = well fitted activation curve with a large enough effect; inconclusive = small, poorly fitted or top-dose-only effect; inactive = no such curve, though single readings can be large or run the other way.
biological target: Relaxin receptor 1 (Homo sapiens) (UniProt Q9HBX9); assay: qHTS Assay for Agonists of the Relaxin Receptor RXFP1: RXFP1 Hit Validation; settings: HEK293T-RXFP1 cAMP TR-FRET, 30 min; series mostly up to 115 µM; activation: at the top concentration; note: nearly all actives have a fitted effect of over 65% in size;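 for activation: cAMP rise lowers the TR-FRET signal in lysed cells with PDE4 inhibitor present; 0% = buffer-only basal and 100% = 29 nM porcine relaxin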
Sequence (Q9HBX9 whole entry, looked up): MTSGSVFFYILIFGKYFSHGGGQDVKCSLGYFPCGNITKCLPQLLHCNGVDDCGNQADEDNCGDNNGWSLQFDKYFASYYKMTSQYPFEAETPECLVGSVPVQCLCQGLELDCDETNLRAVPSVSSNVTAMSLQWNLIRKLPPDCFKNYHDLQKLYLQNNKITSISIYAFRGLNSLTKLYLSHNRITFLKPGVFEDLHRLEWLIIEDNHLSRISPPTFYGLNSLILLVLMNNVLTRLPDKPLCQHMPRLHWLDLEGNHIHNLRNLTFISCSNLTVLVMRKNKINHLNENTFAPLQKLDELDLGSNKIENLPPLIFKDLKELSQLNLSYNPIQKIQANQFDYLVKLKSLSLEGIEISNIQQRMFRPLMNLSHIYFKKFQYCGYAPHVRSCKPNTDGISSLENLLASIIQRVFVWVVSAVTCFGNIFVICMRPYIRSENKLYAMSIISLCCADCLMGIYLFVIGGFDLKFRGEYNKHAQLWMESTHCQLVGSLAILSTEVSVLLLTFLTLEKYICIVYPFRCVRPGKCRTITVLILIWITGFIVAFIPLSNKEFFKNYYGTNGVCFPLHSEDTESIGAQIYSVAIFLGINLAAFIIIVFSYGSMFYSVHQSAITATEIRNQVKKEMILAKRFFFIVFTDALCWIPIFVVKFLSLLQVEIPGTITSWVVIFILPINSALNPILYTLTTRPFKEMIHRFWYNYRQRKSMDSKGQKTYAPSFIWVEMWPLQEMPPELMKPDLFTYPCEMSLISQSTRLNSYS
Potency is the fitted concentration of half-maximal effect.

Row | Structure (SMILES) | Potency | activation
1 | Cc1ccc2[nH]c3c(=S)nc[nH]c3c2c1 | 3.88 µM (active) | 
2 | Cc1cccc(NC(=O)c2ccccc2NC(=O)C2CCCCC2)c1C |  | -1.94% [at 125 µM]
3 | O=C(O)CCC(=O)N1CCN(c2nc(-c3ccccc3Cl)c3cc(Br)ccc3n2)CC1 |  | 28.4% [at 45 µM]
4 | CC(NC(=O)c1ccccc1NC(=O)c1ccco1)C(=O)O (centres undefined) |  | 5.27% [at 125 µM]
5 | Cc1ccccc1NC(=O)CNc1ccccc1C(=O)NCc1ccco1 |  | 5.5% [at 125 µM]
6 | Cc1ccc(CNC(=O)CCc2nnc3ccc(N4CCC5(CC4)OCCO5)nn23)cc1 |  | 25.6%
7 | COc1ccc(Nc2ncc(C#N)c(N)n2)c(OC)c1 |  | -3.23%
8 | COc1ccc(S(=O)(=O)Nc2ccccn2)c(C)c1C |  | 1.99% [at 45 µM]
9 | CC(=O)Nc1ccc(NC(=O)CSc2ccc3nnc(-c4ccccn4)n3n2)cc1 |  | 26.3% [at 45 µM]
10 | CCOc1ccccc1NC(=O)CSc1ccc2nnc(-c3cccnc3)n2n1 |  | 29%
11 | COc1ccc(CC(=O)N/N=C/c2cccnc2)cc1OC |  | -6.39%
12 | Cc1cc(C)nc(NS(=O)(=O)c2ccc(N3C(=O)c4ccccc4C3=O)cc2)n1 | 29.8 µM (active) | 
13 | Cc1ccccc1OCC(=O)Nc1sc(C(=O)Nc2cccc(C)c2C)c(C)c1C#N | 6.15 µM (active) | 
14 | Cc1cc(Br)c2nc3c(c(C(=O)O)c2c1)CCCCC3 | 1.94 µM (active) | 
15 | N#CCCSc1ncnc2c1oc1ccccc12 | 19.4 µM (active) | 
16 | O=[N+]([O-])c1cc2c(c(CSc3nnc4ccccn34)c1)OCOC2 | 30.9 µM (active) | 
17 | CC(C)n1c(CN2CCN(C(=O)c3ccco3)CC2)nc2c1c(=O)n(C)c(=O)n2C |  | 28.8%

Row | Structure (SMILES) | Potency | activation
18 | CCn1c(=O)c2cc(C(=O)Nc3cccc(C(C)=O)c3)sc2c2ccccc21 |  | 7.81%
19 | CC1C/C(=N\NC(N)=S)c2cc(Cl)ccc2S1 (centres undefined) |  | 5.78%
20 | COc1ccc(CNC(=O)CN2C(=O)NC(C)(c3cccc(Br)c3)C2=O)cc1 (centres undefined) |  | -2.25%
21 | Cc1cc(NC(=O)c2ccccc2F)nc2c1c(=O)oc1ccccc12 | 17.3 µM (active) | 
22 | O=C(Nc1ccccc1C(=O)O)c1ccc(NC(=O)C2CC2)cc1 |  | -5.11% [at 45 µM]
23 | Brc1ccc2ncnc(NCc3cccnc3)c2c1 | 38.9 µM (active) | 
24 | CN1CCN(C(=O)CCc2nnc3ccc(N4CCC5(CC4)OCCO5)nn23)CC1 |  | 19%
25 | C=CCSc1nc2c(c(=O)[nH]1)C(C(C)C)C(C#N)=C(N)O2 (centres undefined) | 27.5 µM (active) | 
26 | CCOC(=O)/C(C#N)=C/c1c(N2CCN(CC)CC2)nc2c(C)cccn2c1=O |  | 23.8%
27 | CCCC(=O)Nc1ncnc2c1ncn2[C@@H]1O[C@@H]2OP(=O)(O)OC[C@H]2[C@H]1OC(=O)CCC | 0.346 µM (active) | 
28 | Cc1cccc2cc(C#N)c(SCC(=O)NCc3cccs3)nc12 | 17.3 µM (active) | 
29 | CC1(C)Cc2nc3sc4c(SCC(=O)NC(c5ccccc5)c5ccccc5)ncnc4c3cc2CO1 | 4.88 µM (active) | 
30 | COc1cccc(CNC(=O)c2ccc(CS(=O)Cc3ccc(C)cc3)o2)c1 (centres undefined) |  | 3.96% [at 45 µM]
31 | Cc1cc(C)c(NC(=O)CS(=O)CC(=O)Nc2ccc(F)cc2F)c(C)c1 (centres undefined) |  | 3.66%
32 | Cc1cccc(-c2nnc(SCC(=O)NC3CC3)n2C)c1 |  | -32%
33 | Cc1c(C(=O)NNc2cc(=O)n(C)c(=O)n2C)cccc1[N+](=O)[O-] |  | 25.3% [at 45 µM]
34 | CC(C)c1ccccc1NC(=O)c1ccccc1NC(=O)C1CCCCC1 |  | 5.99% [at 125 µM]

Source: PubChem BioAssay AID489012 (National Center for Advancing Translational Sciences (NCATS), 2010)
